According to the supplement of paper PMC11732987, “Enantioselective OTUD7B fragment discovery through chemoproteomics screening and high-throughput optimisation” (Communications Chemistry, 2025):

Tests used:
Experiment in all cases: log2 ratio of Biotin-Ahx-Ub-VS probe labelling (fragment/DMSO); higher = less target engagement (more negative = stronger competition), active = hit call of the paper (q ≤ 0.05, log2 ratio ≤ -1)
Details in all cases: compound concentration: 200 uM; treatment time: 3 h
[1] = target: T1, USP19 (UniProt O94966)
T1 sequence (whole entry): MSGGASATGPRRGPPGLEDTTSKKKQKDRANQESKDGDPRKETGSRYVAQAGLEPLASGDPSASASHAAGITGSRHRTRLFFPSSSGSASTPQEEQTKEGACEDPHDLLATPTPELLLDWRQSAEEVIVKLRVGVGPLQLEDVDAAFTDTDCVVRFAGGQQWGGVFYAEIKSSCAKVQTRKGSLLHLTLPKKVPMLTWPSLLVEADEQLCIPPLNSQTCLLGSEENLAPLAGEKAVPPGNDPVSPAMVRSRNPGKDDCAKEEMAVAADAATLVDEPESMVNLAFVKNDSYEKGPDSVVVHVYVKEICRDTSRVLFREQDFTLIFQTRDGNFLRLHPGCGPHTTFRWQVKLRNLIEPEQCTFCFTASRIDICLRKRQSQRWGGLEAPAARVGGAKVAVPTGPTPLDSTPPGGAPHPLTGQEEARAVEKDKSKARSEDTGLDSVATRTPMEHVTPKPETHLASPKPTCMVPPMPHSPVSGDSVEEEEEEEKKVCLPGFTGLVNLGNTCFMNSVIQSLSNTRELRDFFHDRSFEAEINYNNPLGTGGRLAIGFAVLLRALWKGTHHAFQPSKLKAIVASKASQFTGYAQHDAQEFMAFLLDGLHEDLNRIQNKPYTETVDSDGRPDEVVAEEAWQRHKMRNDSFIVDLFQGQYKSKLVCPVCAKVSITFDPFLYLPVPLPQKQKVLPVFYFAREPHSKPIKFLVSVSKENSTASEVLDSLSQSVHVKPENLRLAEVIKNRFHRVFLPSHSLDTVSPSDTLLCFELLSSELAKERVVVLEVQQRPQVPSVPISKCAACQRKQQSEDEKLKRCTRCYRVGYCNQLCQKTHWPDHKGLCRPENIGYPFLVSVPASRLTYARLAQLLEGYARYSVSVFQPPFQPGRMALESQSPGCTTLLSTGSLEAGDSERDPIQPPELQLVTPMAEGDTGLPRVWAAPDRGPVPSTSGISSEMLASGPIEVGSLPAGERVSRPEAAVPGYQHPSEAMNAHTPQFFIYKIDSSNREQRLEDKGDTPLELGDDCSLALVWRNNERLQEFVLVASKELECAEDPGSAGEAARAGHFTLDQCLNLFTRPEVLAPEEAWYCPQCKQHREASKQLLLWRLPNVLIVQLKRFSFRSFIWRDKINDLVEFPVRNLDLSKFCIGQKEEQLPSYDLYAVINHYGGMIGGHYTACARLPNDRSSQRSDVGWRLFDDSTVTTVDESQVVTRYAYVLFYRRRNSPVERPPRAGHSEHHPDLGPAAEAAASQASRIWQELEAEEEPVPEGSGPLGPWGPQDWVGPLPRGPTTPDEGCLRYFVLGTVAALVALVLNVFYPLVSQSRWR
Outline: (§1)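 Average log2 ratios of fragment over vehicle were obtained by unpaired t-test from global-median-normalised Spectronaut label-free quantities. Proteins with ≥2 unique peptides were included. HEK293T lysate (495 µg per sample) was treated in triplicate with fragment at 200 µM or vehicle for 3 h, then with Biotin-Ahx-Ub-VS at 0.5 µM final for 1 h, and labelled DUBs were NeutrAvidin-enriched and run by diaPASEF LC-MS/MS.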

[2] = target: T2, USP22 (UniProt Q9UPT9)
T2 sequence (whole entry): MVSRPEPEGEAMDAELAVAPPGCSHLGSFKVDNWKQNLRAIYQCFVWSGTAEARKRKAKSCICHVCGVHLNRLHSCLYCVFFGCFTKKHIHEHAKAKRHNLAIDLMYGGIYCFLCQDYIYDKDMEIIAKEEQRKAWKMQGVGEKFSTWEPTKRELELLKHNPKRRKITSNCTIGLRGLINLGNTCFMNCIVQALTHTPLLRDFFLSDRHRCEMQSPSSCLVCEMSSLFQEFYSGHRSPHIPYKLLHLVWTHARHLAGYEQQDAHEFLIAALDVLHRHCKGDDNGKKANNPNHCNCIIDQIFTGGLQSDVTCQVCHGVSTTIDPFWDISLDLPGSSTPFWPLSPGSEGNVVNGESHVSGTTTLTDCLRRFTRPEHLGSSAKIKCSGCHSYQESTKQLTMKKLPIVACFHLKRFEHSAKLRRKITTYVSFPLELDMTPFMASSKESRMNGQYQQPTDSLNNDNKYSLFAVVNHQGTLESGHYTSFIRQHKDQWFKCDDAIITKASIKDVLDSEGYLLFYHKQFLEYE
Outline: as §1

[3] = target: USP24 (UniProt Q9UPU5)
Outline: as §1

[4] = target: T3, USP25 (UniProt Q9UHP3)
T3 sequence (whole entry): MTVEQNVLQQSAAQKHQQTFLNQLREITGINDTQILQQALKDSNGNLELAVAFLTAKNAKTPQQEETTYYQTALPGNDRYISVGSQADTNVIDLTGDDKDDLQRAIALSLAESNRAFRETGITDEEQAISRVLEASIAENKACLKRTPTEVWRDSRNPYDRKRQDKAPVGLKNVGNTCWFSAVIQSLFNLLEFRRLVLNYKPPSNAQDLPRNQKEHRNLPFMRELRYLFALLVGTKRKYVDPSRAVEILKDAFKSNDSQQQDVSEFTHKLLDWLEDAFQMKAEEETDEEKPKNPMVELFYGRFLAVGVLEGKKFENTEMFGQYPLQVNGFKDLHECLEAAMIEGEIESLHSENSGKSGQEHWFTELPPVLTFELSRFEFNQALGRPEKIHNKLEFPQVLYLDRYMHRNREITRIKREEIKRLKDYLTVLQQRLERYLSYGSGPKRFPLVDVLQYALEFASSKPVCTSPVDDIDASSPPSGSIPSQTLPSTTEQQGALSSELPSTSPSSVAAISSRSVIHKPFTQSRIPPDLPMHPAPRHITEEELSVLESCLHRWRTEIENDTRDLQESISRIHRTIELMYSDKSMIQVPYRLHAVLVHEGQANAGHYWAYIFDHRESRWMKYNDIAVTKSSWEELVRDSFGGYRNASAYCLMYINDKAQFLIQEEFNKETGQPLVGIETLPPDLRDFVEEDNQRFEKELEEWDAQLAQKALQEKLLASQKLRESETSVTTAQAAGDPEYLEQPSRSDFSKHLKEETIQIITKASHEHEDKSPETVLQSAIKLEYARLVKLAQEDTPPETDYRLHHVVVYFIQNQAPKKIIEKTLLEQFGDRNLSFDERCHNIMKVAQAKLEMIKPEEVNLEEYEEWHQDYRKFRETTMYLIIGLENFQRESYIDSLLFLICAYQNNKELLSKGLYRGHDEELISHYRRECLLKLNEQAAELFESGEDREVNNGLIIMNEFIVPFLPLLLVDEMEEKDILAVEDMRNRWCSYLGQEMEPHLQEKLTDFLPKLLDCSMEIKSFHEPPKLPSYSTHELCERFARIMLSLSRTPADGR
Outline: as §1

[5] = target: T4, USP28 (UniProt Q96RU2)
T4 sequence (whole entry): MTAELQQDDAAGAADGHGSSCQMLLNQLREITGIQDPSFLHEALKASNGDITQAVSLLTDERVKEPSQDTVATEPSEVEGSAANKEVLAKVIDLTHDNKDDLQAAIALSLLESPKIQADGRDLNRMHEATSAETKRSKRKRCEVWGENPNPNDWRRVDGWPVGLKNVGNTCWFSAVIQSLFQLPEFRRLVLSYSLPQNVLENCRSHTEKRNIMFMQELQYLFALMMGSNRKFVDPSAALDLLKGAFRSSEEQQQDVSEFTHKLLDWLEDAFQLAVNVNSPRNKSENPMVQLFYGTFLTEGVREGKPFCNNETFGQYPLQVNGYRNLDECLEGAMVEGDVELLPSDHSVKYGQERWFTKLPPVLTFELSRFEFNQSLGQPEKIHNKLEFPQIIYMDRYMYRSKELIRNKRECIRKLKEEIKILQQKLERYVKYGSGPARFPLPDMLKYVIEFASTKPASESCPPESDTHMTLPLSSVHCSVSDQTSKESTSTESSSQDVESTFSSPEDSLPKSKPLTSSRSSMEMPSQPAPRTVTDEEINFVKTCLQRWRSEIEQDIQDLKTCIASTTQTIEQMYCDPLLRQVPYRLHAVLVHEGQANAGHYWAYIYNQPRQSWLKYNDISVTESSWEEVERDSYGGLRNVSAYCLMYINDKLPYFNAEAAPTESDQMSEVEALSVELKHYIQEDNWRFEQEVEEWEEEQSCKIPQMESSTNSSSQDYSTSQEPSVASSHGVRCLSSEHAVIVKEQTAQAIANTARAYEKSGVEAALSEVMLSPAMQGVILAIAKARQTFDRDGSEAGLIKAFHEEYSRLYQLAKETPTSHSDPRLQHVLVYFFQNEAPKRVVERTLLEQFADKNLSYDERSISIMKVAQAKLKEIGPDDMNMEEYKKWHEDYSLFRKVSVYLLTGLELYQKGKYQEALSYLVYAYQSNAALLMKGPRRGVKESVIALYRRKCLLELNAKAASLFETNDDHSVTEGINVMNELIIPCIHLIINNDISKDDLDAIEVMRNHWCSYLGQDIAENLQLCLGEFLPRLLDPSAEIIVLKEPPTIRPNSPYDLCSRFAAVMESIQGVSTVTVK
Outline: as §1

Measured: log2 ratio of Biotin-Ahx-Ub-VS probe labelling

Sequence of USP24 (Q9UPU5 whole entry): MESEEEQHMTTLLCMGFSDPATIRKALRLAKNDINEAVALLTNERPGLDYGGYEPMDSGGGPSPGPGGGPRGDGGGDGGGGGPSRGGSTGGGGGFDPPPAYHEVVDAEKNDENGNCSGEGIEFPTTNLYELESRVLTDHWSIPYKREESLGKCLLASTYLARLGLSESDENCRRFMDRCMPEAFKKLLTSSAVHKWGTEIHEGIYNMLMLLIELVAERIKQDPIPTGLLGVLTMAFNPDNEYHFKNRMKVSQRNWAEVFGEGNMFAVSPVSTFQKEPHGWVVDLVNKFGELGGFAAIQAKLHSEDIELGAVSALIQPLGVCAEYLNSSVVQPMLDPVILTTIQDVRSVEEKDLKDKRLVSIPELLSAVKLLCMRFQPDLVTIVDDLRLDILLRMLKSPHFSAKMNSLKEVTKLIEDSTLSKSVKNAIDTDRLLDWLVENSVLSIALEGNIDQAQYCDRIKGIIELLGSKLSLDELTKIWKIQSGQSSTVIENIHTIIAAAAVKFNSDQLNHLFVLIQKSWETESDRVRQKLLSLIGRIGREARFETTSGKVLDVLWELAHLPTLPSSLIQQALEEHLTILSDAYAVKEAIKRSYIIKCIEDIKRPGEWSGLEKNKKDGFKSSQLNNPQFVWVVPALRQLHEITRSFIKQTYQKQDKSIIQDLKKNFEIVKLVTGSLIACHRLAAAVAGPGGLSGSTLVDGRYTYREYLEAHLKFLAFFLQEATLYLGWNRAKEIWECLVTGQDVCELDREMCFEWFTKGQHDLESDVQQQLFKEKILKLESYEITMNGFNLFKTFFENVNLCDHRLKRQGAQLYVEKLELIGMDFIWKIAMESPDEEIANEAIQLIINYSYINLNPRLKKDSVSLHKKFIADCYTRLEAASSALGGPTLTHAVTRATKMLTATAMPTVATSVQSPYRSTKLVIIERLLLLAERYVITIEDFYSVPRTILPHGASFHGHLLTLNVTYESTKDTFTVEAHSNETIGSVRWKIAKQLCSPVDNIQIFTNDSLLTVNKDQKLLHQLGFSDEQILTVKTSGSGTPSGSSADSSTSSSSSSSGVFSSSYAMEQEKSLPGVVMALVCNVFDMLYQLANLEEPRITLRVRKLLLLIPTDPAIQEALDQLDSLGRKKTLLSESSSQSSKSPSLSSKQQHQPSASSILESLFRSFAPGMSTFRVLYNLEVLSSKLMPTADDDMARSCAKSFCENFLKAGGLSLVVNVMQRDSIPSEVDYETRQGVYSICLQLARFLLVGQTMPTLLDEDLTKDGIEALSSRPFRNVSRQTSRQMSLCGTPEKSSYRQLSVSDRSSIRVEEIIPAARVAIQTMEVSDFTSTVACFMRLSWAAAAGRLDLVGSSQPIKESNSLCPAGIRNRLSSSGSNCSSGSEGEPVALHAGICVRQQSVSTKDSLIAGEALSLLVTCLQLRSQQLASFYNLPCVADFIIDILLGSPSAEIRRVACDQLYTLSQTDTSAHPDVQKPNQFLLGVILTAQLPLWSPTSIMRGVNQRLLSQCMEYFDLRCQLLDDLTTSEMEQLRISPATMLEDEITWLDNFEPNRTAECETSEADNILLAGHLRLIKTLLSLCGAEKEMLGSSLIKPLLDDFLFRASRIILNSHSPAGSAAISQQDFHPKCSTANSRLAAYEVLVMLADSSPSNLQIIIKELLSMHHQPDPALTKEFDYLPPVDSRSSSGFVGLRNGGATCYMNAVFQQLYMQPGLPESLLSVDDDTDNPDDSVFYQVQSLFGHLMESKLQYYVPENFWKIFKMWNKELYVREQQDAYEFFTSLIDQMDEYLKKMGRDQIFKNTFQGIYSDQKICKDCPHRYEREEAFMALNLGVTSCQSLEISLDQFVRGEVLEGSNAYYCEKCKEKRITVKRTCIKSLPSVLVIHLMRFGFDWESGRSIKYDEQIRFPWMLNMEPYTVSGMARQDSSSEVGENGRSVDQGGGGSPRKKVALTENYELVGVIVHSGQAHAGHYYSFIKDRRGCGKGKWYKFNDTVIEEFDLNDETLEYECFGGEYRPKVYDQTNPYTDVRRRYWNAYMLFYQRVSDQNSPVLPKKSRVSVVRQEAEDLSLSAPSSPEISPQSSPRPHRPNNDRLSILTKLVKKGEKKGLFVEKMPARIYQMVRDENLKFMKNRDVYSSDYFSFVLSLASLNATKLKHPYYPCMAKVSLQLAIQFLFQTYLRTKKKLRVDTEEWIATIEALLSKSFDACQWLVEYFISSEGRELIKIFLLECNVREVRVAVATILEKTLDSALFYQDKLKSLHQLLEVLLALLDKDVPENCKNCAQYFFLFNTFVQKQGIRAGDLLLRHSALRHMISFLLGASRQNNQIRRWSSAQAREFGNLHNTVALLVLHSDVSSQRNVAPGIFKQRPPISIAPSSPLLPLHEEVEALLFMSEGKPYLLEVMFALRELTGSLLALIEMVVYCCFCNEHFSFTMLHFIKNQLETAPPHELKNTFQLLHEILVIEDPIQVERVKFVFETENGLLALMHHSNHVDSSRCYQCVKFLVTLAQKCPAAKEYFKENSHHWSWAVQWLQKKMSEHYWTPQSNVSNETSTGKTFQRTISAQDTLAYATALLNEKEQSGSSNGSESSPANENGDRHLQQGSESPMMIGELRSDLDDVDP

O=C(CCl)Nc1nnc(CC(F)(F)F)o1
inactive: [1] -0.39 | [2] -0.0202 | [3] -0.372 | [4] -0.777 | [5] -0.479
